Reference: PubChem BioAssay (EPA / NIEHS)
Calls of active or inactive are those of the source. Rule for the calls: active = hit-call score of the fitted dose curve at least 0.9, where 1 is the maximum; inactive = score below 0.9.

test: APR_HepG2_CellCycleArrest_72hr: Apredica 72-hour HepG2 Assay for Cell Cycle Arrest (AID 2282914); conditions: high-content imaging, actives raise or lower the signal
Summary of the method: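 HepG2 cells exposed 72 h in duplicate to 0.39–200 uM compound, 0.5% DMSO final. Formaldehyde-fixed, Hoechst 33342-stained nuclei imaged at 20x, six fields per well; DNA content per valid cell quantified by cell-cycle image analysis, bidirectional fit versus DMSO.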

Compound | outcome | AC50
O=C1c2c(O)cccc2Cc2cccc(O)c21 | inactive | –
CCCCCCCC(=O)OC | inactive | –
CCc1cc(C2=C(C(=O)O)N(c3ccccc3C(F)(F)F)S(=O)(=O)c3ccccc32)cc2c1OCO2 | inactive | –
OCC(O)CO | inactive | –
S=c1[nH]c2ccccc2s1 | inactive | –
CCCCCCCCCC[N+](C)(C)[O-] | inactive | –
CN(C)CCCN1c2ccccc2Sc2ccc(Cl)cc21 | – | 102 µM (active)
COc1ccc(C(=O)Nc2nc3ccccc3c(NCc3ccccc3)c2C#N)cc1 | inactive | –
CO[C@@H]1COCC[C@@H]1N[C@@H]1CC[C@@](C(=O)N2CCc3ncc(C(F)(F)F)cc3C2)(C(C)C)C1 | inactive | –
CS(=O)(=O)c1ccc([C@@H](C[C@H]2CCC(=O)C2)C(=O)Nc2cnccn2)cc1Cl | inactive | –
COc1ccc(OC(F)(F)F)cc1CN[C@H]1CCCN[C@H]1c1ccccc1 | inactive | –
Oc1ccc(O)cc1 | – | 100 µM (active)
CN(C)C(=O)NC1(c2ccccc2)CCN(CC[C@@]2(c3ccc(F)c(F)c3)CN(C(=O)c3ccccc3)CCO2)CC1 | inactive | –
CN(C)C(=O)NC1(c2ccccc2)CCN(CCC[C@]2(c3ccc(Cl)c(Cl)c3)CCCN(C(=O)c3ccccc3)C2)CC1 | inactive | –
NCCOCCOCCN | – | 18.6 µM (active)
CCc1nc(N)nc(N)c1-c1ccc(Cl)cc1 | – | 100 µM (active)
CC(C)(O)c1ccc(CNC(=O)c2cccnc2Oc2ccc(F)cc2)cc1 | inactive | –
Nc1nc(Cl)nc2c1ncn2[C@H]1C[C@H](O)[C@@H](CO)O1 | – | 0.0388 µM (active)
CN(C)CCCN(C)CCCN(C)C | inactive | –
